Mtb FBA inh: Mtb FBA enzyme inhibitors, primary screen, biochemical, fluorescence, strain H37Rv; AID 588726, 2011; Fructose-bisphosphate aldolase (Mycobacterium tuberculosis (strain ATCC 25618 / H37Rv)), …; inhibition, % at 1 µM; 360,000 compounds, 2.3% hits; purified M. tuberculosis FBA, fluorescence read-out;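 further: 0% = vehicle and 100% = reference inhibitor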
Target sequence (P9WQA3 whole entry, looked up): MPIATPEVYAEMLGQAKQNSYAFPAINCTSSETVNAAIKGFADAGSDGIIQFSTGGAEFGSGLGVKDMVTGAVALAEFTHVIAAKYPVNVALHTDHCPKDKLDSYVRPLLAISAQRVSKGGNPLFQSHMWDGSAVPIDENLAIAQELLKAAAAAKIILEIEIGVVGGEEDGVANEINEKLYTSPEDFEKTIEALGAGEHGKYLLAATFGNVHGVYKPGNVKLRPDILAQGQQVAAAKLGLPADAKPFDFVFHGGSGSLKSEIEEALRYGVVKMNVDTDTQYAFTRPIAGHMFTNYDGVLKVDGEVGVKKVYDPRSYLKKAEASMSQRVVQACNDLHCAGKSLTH
GDH-TPI counter-1: GDH-TPI coupling enzyme inhibitors, primary screen, artefact control for M. tuberculosis FBA inhibitor project, biochemical, absorbance, full deck. inhibition, % at 4.8 µM. 360,000 compounds, 1.2% hits. GDH-TPI coupled enzyme counterscreen, NADH absorbance; in the data active means inhibition above about 30%;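 further: 0% = DMSO wells and 100% = wells lacking the enzyme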
UGM FP inh: M. tuberculosis UGM enzyme inhibitors, primary screen, biochemical, fluorescence polarization, single point | UDP-galactopyranose mutase (Mycobacterium tuberculosis (strain ATCC 25618 / H37Rv)), … | purified UGM, fluorescence polarization probe displacement | inhibition, % at 10 µM | 320,000 compounds, 0.06% hits | AID 504406, 2011; in the data active means inhibition above about 10%, passing the limit was not always enough
Rv3671c protease: Rv3671c serine protease inhibitors, primary screen, biochemical, fluorescence polarization, M. tuberculosis H37Rv; AID 2606, 2010; 320,000 compounds, 0.048% hits; P9WHR9; inhibition, % at 5.96 µM; in the data active means inhibition above about 38%;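 further: extracellular domain of Rv3671c used as enzyme; 0% = enzyme with DMSO and 100% = no enzyme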
Mtb FBA inh conf: M. tuberculosis aldolase blockers, biochemical, fluorescence, strain H37Rv, confirmation; shares compounds with Mtb FBA inh; purified M. tuberculosis FBA, fluorescence read-out; inhibition, % at 1 µM; 5,600 compounds, 78% hits; AID 651616, 2012;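 further: 0% = vehicle wells and 100% = reference inhibitor wells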
GDH-TPI counter-2: GDH-TPI coupling enzyme inhibitors, artefact control for M. tuberculosis FBA inhibitor project, biochemical, fluorescence, high throughput | shares compounds with Mtb FBA inh | inhibition, % at 1 µM | 5,600 compounds, 81% hits | AID 652141, 2013 | GDH-TPI coupled enzyme counterscreen; in the data active means inhibition above about 10%
Numbers without * were called inactive; nt = no result shown; + = active, no number. Rows were chosen to be rich in hits. Some 3.5% of all compounds tested hit in one or more screens of this group. Unless noted, no stated cut-off is given here; in the data, active means inhibition above about 27%; inactive means the rest.

SMILES | Mtb FBA inh | GDH-TPI counter-1 | UGM FP inh | Rv3671c protease | Mtb FBA inh conf | GDH-TPI counter-2
CC(C)(C)c1ccc(OCC(=O)NCc2ccco2)cc1 | 1 | 10 | 0 | -5 | nt | nt
CC(=O)Nc1cc(-c2ccc(F)cc2)cn2c(-c3ccc(S(C)(=O)=O)cc3)cnc12 | 57* | 15 | nt | nt | 89* | 69*
Cc1ccc(S(=O)(=O)NC(CC(=O)O)c2cccs2)cc1 (configuration not stated) | -1 | -1 | 2 | -2 | nt | nt
COc1cccc(C(=O)C2CCCN(Cc3ccccn3)C2)c1 (configuration not stated) | -1 | 11 | 1 | -10 | nt | nt
COc1ccc(NC(=O)/C=C/c2c(Cl)nc3ccccn23)cc1 | -4 | 23 | -2 | -21 | nt | nt
Cc1ccc(S(=O)(=O)N2CCOC2CNC(=O)C(=O)NCCN2CCOCC2)cc1 (configuration not stated) | -1 | -3 | 0 | -2 | nt | nt
Cc1cc(C)c2c(N)c(C(=O)NN3CC(=O)N(c4ccccc4)CC3=O)sc2n1 | 57* | 2 | -2 | 8 | 188* | 129*
CCOC(=O)C1CCN(C(=O)c2ccc3c(c2)C(=O)N(c2ccccc2C)C3=O)CC1 | 0 | -2 | -2 | 3 | nt | nt
O=C(OCC(=O)N1CCCc2ccccc21)c1ccccc1NCCO | 99* | -9 | -1 | 2 | 148* | 140*
CCS(=O)(=O)c1ccc2c(c1)NC(=O)C(CCCl)O2 (configuration not stated) | 78* | -3 | 0 | -4 | 140* | 112*
CC(=O)C1C(c2ccc(F)cc2)c2c(noc2C)CC1(C)O (configuration not stated) | 1 | -2 | 2 | -2 | nt | nt
c1ccc2nc(-c3nc4ccccc4o3)ccc2c1 | 69* | 20 | 1 | -8 | 118* | 104*
CC1(C(=O)NS(=O)(=O)C2CC2)CCCN(C(=O)c2cccnc2Oc2ccccc2)C1 (configuration not stated) | 2 | 4 | nt | nt | nt | nt
CC(C)C(=O)Nc1c2c(nc3ccccc13)N(C)CC2 | 74* | 12 | 0 | 2 | + | +
CCCNC(=O)c1ccccc1NC(=O)COc1cccc2c1OC(C)(C)C2 | 3 | -12 | nt | 14 | nt | nt
Cc1ccc(CN2C(=O)N/C(=C\c3ccc(-c4ccc(C(=O)O)cc4C)o3)C2=O)cc1 | 10 | 19 | 1 | -1 | nt | nt
COC(=O)C1=CN(Cc2ccc(OC)cc2)C=C(C(=O)OC)C1c1ccsc1 | 98* | 2 | 1 | -6 | 131* | 86*
O=c1oc2cc(OCCO)ccc2c2c1CCCC2 | 60* | 5 | 2 | 6 | 74* | 57*
O=C(CSc1ccc(Br)cc1)Nc1ccccc1N1CCOCC1 | 3 | -2 | -1 | 8 | nt | nt
O=S(=O)(Nc1cccc(-c2cn3c(n2)SCC3)c1)c1ccccc1F | 1 | 8 | 5 | -16 | nt | nt
CCOC(CCNC(=O)c1cc(-c2cccs2)nc2ccccc12)OCC | 95* | 20 | -2 | 3 | + | +
CC1(C)Cc2c(C#N)c(N3CCN(C(=O)c4ccco4)CC3)nc(-c3ccco3)c2CS1 | -7 | 4 | 2 | 3 | nt | nt
CCS(=O)(=O)Nc1c(C(=O)OC)[nH]c2ccccc12 | 4 | 10 | -3 | 0 | nt | nt
Cc1cccc(C)c1NC(=O)CNC(=O)c1ccc2ccccc2n1 | 6 | -1 | -4 | -1 | nt | nt
Cc1cc(C)cc(N(C(C)C(=O)NCCC2=CCCCC2)S(C)(=O)=O)c1 (configuration not stated) | 4 | 7 | nt | 6 | nt | nt
SMILES | Mtb FBA inh | GDH-TPI counter-1 | UGM FP inh | Rv3671c protease | Mtb FBA inh conf | GDH-TPI counter-2
CCOC(=O)c1c(-c2ccccc2)oc2ccc(OC(C)=O)cc12 | 43* | 10 | -1 | 6 | 2 | -4
O=C(Nc1ccccc1F)Nc1ccc([N+](=O)[O-])cc1Cl | -1 | 8 | 2 | -5 | nt | nt
Cc1cc(=O)oc2cc(OCC(=O)OCC(=O)N3CCC(C)CC3)ccc12 | 42* | 10 | 0 | 6 | 182* | 131*
Cc1cc(C(F)(F)F)c2c(n1)sc1c(O)cc(=O)[nH]c12 | -1 | 16 | 3 | -10 | nt | nt
Cc1cc(C)n2c(Br)c(CN3CCCC(C)C3)nc2n1 (configuration not stated) | 35* | -7 | 0 | -13 | 77* | 58*
O=S(=O)(Nc1cccc(-c2cn3cccnc3n2)c1)c1ccc(Cl)cc1 | 56* | 20 | 6 | -15 | 6 | -7
Cc1ccc(-c2cc3nc(-c4ccccc4)cc(N)n3n2)cc1 | 29* | 26 | -2 | 2 | 3 | 1
Cc1cc(C)c(S(=O)(=O)c2ccccc2C)c(OCCN(C)C)n1 | -4 | 1 | 2 | 2 | nt | nt
Cc1ccc(-c2cnc3cccnn23)cc1F | 60* | 3 | nt | nt | -5 | -5
Cc1nc(N2CCC(C)CC2)c2c(C)c(C(=O)Nc3ccc(C(F)(F)F)cc3)sc2n1 | 34* | 13 | 1 | -24 | 1 | -1
COc1cccc2c1cc1c(=O)n(CC(=O)N3CCN(c4cccc(C)c4C)CC3)nc(C)n12 | 7 | 1 | nt | nt | nt | nt
CCc1ccc2oc(C(=O)NCC(c3ccc(OC)cc3)N3CCCCC3)c(C)c2c1 (configuration not stated) | 0 | -14 | 2 | 2 | nt | nt
CCCNC(=O)c1c(N)n(Cc2ccco2)c2nc3ccccc3nc12 | nt | nt | 0 | 2 | nt | nt
COc1ccc(-c2cc(C(=O)OCC(=O)c3ccc(C)c([N+](=O)[O-])c3)c3ccccc3n2)cc1 | 6 | 8 | 0 | -4 | nt | nt
Cc1ccc(-c2cn3c(=O)cc(C)[nH]c3n2)cc1 | 53* | 13 | 1 | -2 | 55* | 75*
COc1ccc(C(=O)NCCNc2nc3ccc(C)cc3cc2C#N)cc1OC | 35* | -1 | 1 | -1 | + | 158*
COc1ccc2oc(C(=O)OCC(=O)N(C)c3ccccc3)c(C)c2c1 | 35* | -2 | -1 | -2 | 128* | 101*
N#CCCN(C(=O)CSc1nc2ccccc2c(=O)[nH]1)c1ccc(F)cc1 | -2 | 3 | 1 | 3 | nt | nt
CC(C)(C)n1cnnc1Sc1ncccc1[N+](=O)[O-] | -1 | 8 | 4 | 3 | nt | nt
Cc1cc(S(=O)(=O)Nc2ccc(C(=O)NCCN3CCOCC3)cc2)ccc1F | 4 | 2 | nt | nt | nt | nt
Cc1ccc(-c2csc3ncn(C(C)C(=O)O)c(=O)c23)cc1 (configuration not stated) | 0 | 5 | 5 | 0 | nt | nt

From PubChem BioAssay
